The text below walks through data of PubChem BioAssay (Tox21).

SMILES strings stand for the structures. Values without a mark were called inactive. Inconclusive results are not listed. Activity calls are given as the source filed them. Unless noted, calls come from the whole dose curve; as a rule, active = well fitted curve in the direction sought with a large enough effect in the repeat runs; inconclusive = weak or mixed curves; inactive = no such curve, though single readings can be large; an effect the other way counts as inactive or inconclusive.

Assay [1] can be described thus: qHTS assay for small molecule agonists of the p53 signaling pathway (AID 651631; calls by dose curve; note: nearly all actives have a fitted effect of over 15% in size). A digest of the protocol:
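HCT-116 cells carrying a stable p53 response element–beta-lactamase reporter were plated, rested 5 h at 37 °C, then exposed to compound in DMSO for 16 h at 37 °C; reporter activity was read as FRET substrate fluorescence after 2 h at room temperature.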

Assay [2] can be described thus: qHTS assay for small molecules that induce genotoxicity in human embryonic kidney cells expressing luciferase-tagged ATAD5 (AID 651632). Note: nearly all actives have a fitted effect of over 15% in size. Note: potency is the fitted concentration of half-maximal effect. The essentials:
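Reporter cells (HEK293T) express luciferase-tagged ATAD5, a protein that accumulates after DNA damage. Treat 16 hr at 37C/5% CO2, add Amplite, wait 30 min at RT, and read luminescence.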
(In general: qHTS replaces the single test concentration by a dilution series.)

Assay [3] is described as follows: qHTS assay for small molecule agonists of the p53 signaling pathway - cell viability (AID 651633; calls by dose curve; note: series mostly up to about 83 µM; nearly all actives have a fitted effect of over 30% in size). A digest of the protocol:
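p53RE-bla cells, seeded at 4,000 per well and rested 5 h at 37 C/5% CO2, received compounds in DMSO for 16 h at 37 C. CellTiter-Glo was then added, and luminescence was read after 30 min at room temperature to gauge cytotoxicity.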

Assay [4] can be described thus: qHTS assay for small molecules that induce genotoxicity in human embryonic kidney cells expressing luciferase-tagged ATAD5 - cell viability (AID 651634; calls by dose curve; note: nearly all actives have a fitted effect of over 25% in size). The essentials:
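Seeding of 2,000 HEK293T ATAD5-luciferase cells per well preceded pin-tool compound transfer. Plates sat 15.5 hr at 37C under 5% CO2, then fluorescence was read after 30 min with CellTiter-Fluor.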

The nature of assay [5]: qHTS assay for small molecule disruptors of the mitochondrial membrane potential - cell viability (AID 720634; calls by dose curve;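 note: human HepG2 liver cancer cells; series mostly up to about 83 µM; nearly all actives have a fitted effect of over 20% in size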). The essentials: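 Measuring cytotoxicity alongside mitochondrial potential, the screen quantified ATP by luminescence in HepG2 cells after 1 hr compound incubation and a 30 min room-temperature CellTiter-Glo step.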
Assay [6] can be described thus: qHTS assay to test for compound auto fluorescence at 590 nm (red) in HepG2 cells (AID 720674). The essentials:
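Compound auto-fluorescence is scored relative to Rose Bengal sodium, measured at 540/590 nm in live HepG2 cultures after 1 hr compound contact (37 C, 5% CO2).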

A short description of assay [7]: qHTS assay to test for compound auto fluorescence at 535 nm (green) in HepG2 cells (AID 720675).
The nature of assay [8]: qHTS assay to test for compound auto fluorescence at 460 nm (blue) in HEK293 cells (AID 720678). The essentials: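 Cells were seeded and left to adhere for 4-5 hr at 37C. Compounds were then pin-transferred. After an overnight incubation at 37C under 5% CO2, intrinsic fluorescence at 405/460 nm was measured and referenced to triamterene.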
Assay [9] can be described thus: qHTS assay to test for compound auto fluorescence at 590 nm (red) in HEK293 cells (AID 720679). A digest of the protocol: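 Each well held 2,000 HEK293 cells in medium containing 10% dialyzed FBS. Following 4-5 hr attachment at 37C, 23 nL test compound or DMSO was added; plates sat overnight, and red fluorescence (540/590nm) was recorded.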
Assay [10] is described as follows: qHTS assay for small molecule disruptors of the mitochondrial membrane potential (AID 720635). Note: potency is the fitted concentration of half-maximal effect. A digest of the protocol: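 HepG2 cells (2,000/well) attached overnight at 37C, then took compound for 1 hr at 37C, 5% CO2. Mito-MPS dye was added for 30 min; fluorescence was read at 490/535 nm (monomers) and 540/590 nm (aggregates).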
% is set by controls: 0 for no effect and ±100 for the full control effect.

`Nc1c(Cl)cc(Cl)cc1[N+](=O)[O-]`: the Potency result in assay [1], in assay [2], in assay [3], in [4] and in [8] was “inactive” throughout. In addition, the call in assay [5], in [6], in [7] and in assay [9] was inactive.
Regarding `CCCCCCCCCCCCCCN(C)C`, the Potency entry in assay [1], in assay [2], in [3], in assay [4] and in [10] was “inactive” throughout. Also, the fluorescence, relative to Rose Bengal in assay [6] was 0.132% [at 18.6 µM]. Further, in assay [7], the fluorescence, % of fluorescein control was 0.0291% [at 18.6 µM]. The fluorescence, % of triamterene in [8] was -0.142% [at 18.6 µM]. The fluorescence, % of fluorescent control in assay [9] is 0.0361% [at 18.6 µM].
Turning to `CC(=O)OCCC1CCCCC1`, the Potency result in assay [1], in assay [2], in assay [3], in assay [4], in assay [10] and in [8] was “inactive” in each case. The compound was called inactive in [6], in assay [7] and in assay [9].
Turning to `Cc1ccc(Cl)cc1N`, the Potency result in assay [1], in assay [2], in assay [3] and in assay [4] was “inactive” in each case. Also, the call in assay [5], in [6], in assay [7] and in assay [9] was inactive.
`CC(=O)Oc1cccc(O)c1`: the Potency entry in assay [1], in assay [2], in assay [3], in [4] and in assay [8] was “inactive” throughout. Moreover, the compound was classed as inactive in assay [6], in [7] and in assay [9].
On to `NC(=O)CCCCC(N)=O`, for which the Potency entry in [1], in assay [2], in assay [3], in assay [4] and in assay [8] was “inactive” each time. In addition, the result in [5], in [6], in assay [7] and in assay [9] was inactive.
Take `O=[N+]([O-])c1ccc2ncccc2c1`: the Potency entry in assay [1], in assay [2], in assay [3] and in [4] was “inactive” in each case. Besides, the result in assay [5], in assay [6], in [7] and in assay [9] was inactive.
As for `O=C(NC(Cc1cc(=O)[nH]c2ccccc12)C(=O)O)c1ccc(Cl)cc1` (stereo not drawn), the Potency entry in assay [1], in assay [2], in assay [3] and in assay [4] was “inactive” throughout. Also, the compound was classed as inactive in assay [5], in assay [6], in assay [7] and in [9].
For the compound `Cc1cc(CCC(=O)OCCOCCOCCOC(=O)CCc2cc(C)c(O)c(C(C)(C)C)c2)cc(C(C)(C)C)c1O`, the Potency entry in assay [1], in [2], in [3], in [4] and in assay [8] was “inactive” in each case. Also, the Potency in assay [10] is 59.6 µM (active). The compound was classed as inactive in assay [6], in [7] and in assay [9].
Turning to `CC(C)N=C=NC(C)C`, the Potency entry in assay [1], in [2], in assay [3], in assay [4], in assay [10] and in assay [8] was “inactive” each time. Besides, the compound was classed as inactive in [6], in [7] and in [9].
As for `CC[C@H]1OC(=O)[C@H](C)[C@@H](O[C@H]2C[C@@](C)(OC)[C@@H](O)[C@H](C)O2)[C@H](C)[C@@H](O[C@@H]2O[C@H](C)C[C@H](N(C)C)[C@H]2O)[C@](C)(O)C[C@@H](C)CN(C)[C@H](C)[C@@H](O)[C@]1(C)O`, the Potency result in assay [1], in assay [2], in assay [3] and in assay [4] was “inactive” throughout. Besides, the compound was classed as inactive in assay [5], in assay [6], in assay [7] and in assay [9].
Take `CC1CCc2nccnc21` (stereo not drawn): the Potency result in [1], in assay [2], in assay [3], in assay [4], in assay [10] and in assay [8] was “inactive” throughout. Moreover, the result in [6], in assay [7] and in [9] was inactive.
On to `O=P(O)(O)Oc1ccccc1`, for which the Potency entry in assay [1], in assay [2], in assay [3], in assay [4] and in assay [8] was “inactive” in each case. In addition, the call in assay [6], in assay [7] and in assay [9] was inactive.
As to `C[C@@H]1C[C@H]2[C@@H]3CCC4=CC(=O)C=C[C@]4(C)[C@@]3(F)[C@@H](O)C[C@]2(C)[C@@]1(O)C(=O)COP(=O)(O)O`, the Potency entry in [1], in assay [2], in [3], in [4], in [10] and in assay [8] was “inactive” in each case. For the same compound, the result in assay [6], in assay [7] and in assay [9] was inactive.
Turning to `O=C(Oc1ccccc1)c1ccc2ccccc2c1O`, the Potency result in assay [1], in assay [3], in assay [4] and in [8] was “inactive” in each case. For the same compound, the Potency in assay [2] was 9.69 µM (active). Further, the outcome in assay [6], in [7] and in [9] was inactive.
For the compound `O=C(O)CCC(=O)c1ccc(-c2ccccc2)cc1`, the Potency result in assay [1], in [2], in assay [3] and in [4] was “inactive” each time. Moreover, the fluorescence, relative to Rose Bengal in assay [6] is 0.795% [at 18.6 µM]. Moreover, the fluorescence, % of fluorescein control in assay [7] is 0.0165% [at 18.6 µM]. In addition, in assay [8], the fluorescence, % of triamterene is -0.239% [at 18.6 µM]. The fluorescence, % of fluorescent control in assay [9] is -0.0888% [at 18.6 µM].
For the compound `NC(=O)c1ccccc1[N+](=O)[O-]`, the Potency entry in assay [1], in [2], in assay [3], in assay [4] and in assay [8] was “inactive” in each case. Moreover, the compound was called inactive in [5], in assay [6], in assay [7] and in assay [9].
For the compound `CCOC(=O)C(C)O` (stereo not drawn), the Potency entry in assay [1], in [2], in assay [3], in assay [4] and in [8] was “inactive” in each case. For the same compound, the compound was called inactive in assay [6], in assay [7] and in [9].
